Assay results as given in PubChem BioAssay (NCI).
Compounds without any hit were thinned out: in the full panel of roughly 79,000, 15% have a hit. No stated cut-off is given here; in the data, active means growth inhibition above about 70%; inactive means the rest.

Assays:
[1] = NCI Yeast Anticancer Drug Screen. Data for the rad50 strain (AID 155);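 further: 0% = growth of vehicle-only cultures of the same strain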; conditions: S. cerevisiae rad50 strain growth inhibition; at 50.0 µM; active compounds read high
In short: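 Vehicle-treated cultures provide the reference for the growth inhibition reported for compound-exposed, repair-deficient yeast.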

[2] = NCI Yeast Anticancer Drug Screen. Data for the mec2-1 strain (AID 157); conditions: S. cerevisiae mec2-1 strain, at 50.0 µM, active compounds read high
In short: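 Using mec2-1 yeast: add compound, measure growth, express inhibition versus vehicle-treated cultures.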

[3] = NCI Yeast Anticancer Drug Screen. Data for the sgs1 mgt1 strain (AID 161);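 further: 0% = growth of cultures given vehicle only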; conditions: S. cerevisiae sgs1 mgt1 strain, at 50.0 µM, active compounds read high
In short: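 Growth of a repair-deficient yeast mutant was monitored after compound treatment and expressed as inhibition relative to vehicle-treated cultures.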

[4] = NCI Yeast Anticancer Drug Screen. Data for the cln2 rad14 strain (AID 165);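 further: 0% = growth equal to vehicle treated cultures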; conditions: S. cerevisiae cln2 rad14 strain, at 50.0 µM, active compounds read high
In short: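 Yeast strain cln2 rad14, bearing defects in cell cycle control and DNA repair, serves as the test system; values reflect growth inhibition compared with vehicle.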

[5] = NCI Yeast Anticancer Drug Screen. Data for the bub3 strain (AID 167); conditions: S. cerevisiae bub3 mutant strain, at 50.0 µM, active compounds read high
In short: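 Mutant yeast screening strain plus compound; vehicle-treated cultures serve as the 0% inhibition reference.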

[6] = NCI Yeast Anticancer Drug Screen. Data for the mlh1 rad18 strain (AID 175); conditions: S. cerevisiae mlh1 rad18 strain growth inhibition; at 50.0 µM; active compounds read high
In short: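 Steps: expose repair-defective yeast to compound; measure growth; express inhibition against vehicle-treated controls.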

Measured: growth inhibition

[Cl][Pt+2][Cl].[NH-]c1ccccc1F.[NH-]c1ccccc1F
inactive: [1] 11.2% | [2] 32.9% | [3] -14.8% | [4] 15.8% | [5] -26.9% | [6] 34.4%

OC1CC2CCC(C1)N2c1ccccc1 (stereo unspecified)
inactive: [1] 2.35% | [2] 4.95% | [3] 16.6% | [4] -29.9% | [5] 19.1% | [6] 14.3%

CC(C)C/C(=N\NC(N)=O)C1=CCCCC1
inactive: [1] 10.8% | [2] 4.2% | [3] -1.15% | [4] -40.5% | [5] -0.1% | [6] 11.7%

COC(=O)c1cc2c3c(ccc2[nH]1)N(C(=O)c1cc2c4c(ccc2[nH]1)N(C(=O)c1cc2c5c(ccc2[nH]1)N(C(N)=O)CC5)CC4)CC3
inactive: [1] 18.8% | [2] 5.05% | [3] -2.05% | [4] 15.7% | [5] 29.8% | [6] 11.9%

CC1CCP(=O)(c2ccccc2)CC1 (stereo unspecified)
inactive: [1] 8.5% | [2] -10.8% | [3] -7.15% | [4] 6.9% | [5] -7.3% | [6] -35.2%

C[n+]1ccsn1
inactive: [1] -0.7% | [2] 3.05% | [3] -4.7% | [4] 37% | [5] -19.4% | [6] -10.4%

O=N/C(=C(\c1ccccc1)N1CCOCC1)c1ccccc1
inactive: [1] -10.2% | [2] 11.8% | [3] 9.6% | [4] -2.45% | [5] -20.6% | [6] 6.45%

CCN(CC)CCCN1CCc2c([nH]c3ccccc23)C1c1cccnc1 (stereo unspecified)
inactive: [1] -4.2% | [2] -18.4% | [3] -0.3% | [4] 5.9% | [5] -18.1% | [6] -17.4%

O=C1C(Cl)(Cl)C(=O)C(Cl)(Cl)C(=O)C1(Cl)Cl
inactive: [1] 20.2% | [2] 24.5% | [3] 47% | [4] 0.4% | [5] 16.3% | [6] 31.7%

CCSc1nc(Cl)nc2c1cnn2C
inactive: [1] 7.95% | [2] -2.15% | [3] 8.05% | [4] 4.1% | [5] 24.9% | [6] 5.4%

CSCCC(NC(=O)c1ccccc1)C(=O)O (stereo unspecified)
inactive: [1] -2.95% | [2] -15% | [3] 1.35% | [4] 3.85% | [5] 3.3% | [6] -10.6%

Cc1cccc(N=C2NC(=O)C(CC(=O)Nc3ccc(Cl)cc3C)S2)c1 (stereo unspecified)
inactive: [1] 0.05% | [2] -1.9% | [3] 1.95% | [4] 3.55% | [5] 8.15% | [6] 3%

C[n+]1c(/C=C/c2ccc3c(c2)OCO3)ccc2ccccc21
inactive: [1] 1.55% | [2] -0.2% | [3] 22% | [4] 6% | [5] 14.1% | [6] 14.2%

O=c1[nH]c(-c2ccccc2)nc2cc([N+](=O)[O-])c(/C(Cl)=C/c3ccccc3)cc12
inactive: [1] 28.8% | [2] 14.4% | [3] 13.8% | [4] 12.1% | [5] -1% | [6] 33.8%

Clc1nc(Cl)c2ncnc(Cl)c2n1
inactive: [1] -34.5% | [2] 16.1% | [3] -23.2% | [4] -11.4% | [5] -3.7% | [6] -5.7%

CC(C)COC(=O)C(=O)OCC(C)C
inactive: [1] 14.9% | [2] 23.1% | [3] -6.45% | [4] 34% | [5] -5.05% | [6] -14.7%

COc1ncn(C2CC(OC(=O)c3ccc(C)cc3)C(COC(=O)c3ccc(C)cc3)O2)c(=O)n1 (stereo unspecified)
inactive: [1] -8.3% | [2] -9.1% | [3] -14.7% | [4] -22.4% | [5] -0.6% | [6] -3.05%

O=C(Nc1ccc(Cl)cc1)Nc1nnc(-c2ccccc2Br)o1
inactive: [1] 15.6% | [2] 18.6% | [3] 19.2% | [4] -15.4% | [5] -22.6% | [6] 8.3%

CC(=O)OCC1(C)CCC(C)CO1 (stereo unspecified)
inactive: [1] -21.4% | [2] -4.45% | [3] 7.8% | [4] 15.2% | [5] 1.1% | [6] 7%

CC(=O)OCC1(C)C(O)CCC2(C)C1CCC1CC3CC12CCC3(O)CO (stereo unspecified)
inactive: [1] 12.2% | [2] -26% | [3] 13.8% | [4] 2.95% | [5] -23.4% | [6] 7.9%

COc1cc2cc(c1Cl)NC(=O)/C=C/[C@]1(C)O[C@H]1[C@H](C)[C@@H]1C[C@@](O)(NC(=O)O1)[C@H](OC)C=C/C=C(\C)C2
inactive: [1] 20.2% | [2] 4.55% | [3] 12.1% | [4] 22.1% | [5] 20.5% | [6] 21.4%
